Hit rate of the full screen: of about 220,000 compounds, about 830 (0.38%) were called active.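 Rule for the calls: active = compound inhibiting the enzyme by more than half at any dose during confirmatory dose-response retesting; inconclusive = strong single-dose inhibitors picked by rank but not retested; inactive = the rest.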 These entries were drawn from the full list. Entries with a potency or affinity are not part of this list.
molecular target: Leucine aminopeptidase (Plasmodium falciparum (isolate 3D7)) (UniProt Q8IL11); assay: P. falciparum M17LAP inhibitors, primary screen, biochemical, fluorogenic H-Leu-NHMec substrate, 1536-well (AID 1619); conditions: recombinant M17LAP, H-Leu-NHMec fluorogenic kinetic assay; at 30 µM; active compounds read high;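 note: plate controls were full reaction with DMSO carrier for no effect and no enzyme background for full effect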
Sequence (Q8IL11 whole entry, looked up): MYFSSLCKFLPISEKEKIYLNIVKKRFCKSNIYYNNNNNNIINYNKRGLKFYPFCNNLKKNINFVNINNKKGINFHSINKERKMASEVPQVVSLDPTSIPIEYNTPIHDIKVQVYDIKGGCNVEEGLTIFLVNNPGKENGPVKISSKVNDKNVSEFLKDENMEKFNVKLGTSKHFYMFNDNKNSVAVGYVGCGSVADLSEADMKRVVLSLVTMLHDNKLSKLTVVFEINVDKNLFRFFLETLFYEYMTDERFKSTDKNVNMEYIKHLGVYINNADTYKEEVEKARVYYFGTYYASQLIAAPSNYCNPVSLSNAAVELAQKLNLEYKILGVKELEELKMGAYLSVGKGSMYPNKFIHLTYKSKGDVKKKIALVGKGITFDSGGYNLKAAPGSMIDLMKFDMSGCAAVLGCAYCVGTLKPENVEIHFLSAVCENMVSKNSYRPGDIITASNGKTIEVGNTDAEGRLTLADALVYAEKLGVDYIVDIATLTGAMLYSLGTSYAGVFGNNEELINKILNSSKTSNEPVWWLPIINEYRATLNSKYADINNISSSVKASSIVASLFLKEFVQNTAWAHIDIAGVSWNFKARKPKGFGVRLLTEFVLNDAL

inhibition, inactive:
Cc1ccc(C)c2nc(SCC(=O)N3CCCc4ccccc43)c(C#N)cc12 -4.2%
CC(=O)NCC(=O)N1CCCC(C(=O)c2ccc(-c3ccccc3)c(F)c2)C1 (configuration not stated) -3.83%
Cc1cc(Nc2ccc([N+](=O)[O-])cc2)nc2ccccc12 13.7%
CC1=C(C)CC(C(=O)Nc2ccc(C(N)=O)cc2)C(C(=O)O)C1 (configuration not stated) 20.2%
CCOc1ccc(NC(=O)C2CC(=O)OC2c2ccccc2)cc1 (configuration not stated) -1.92%
CC(C)OC(=O)C1CC=CCC1C(=O)Nc1ccc(Cl)cc1 (configuration not stated) 2.15%
CC(C)(C)c1ccc(Oc2ccc(NC(=O)C3CC=CCC3C(=O)O)cc2)cc1 (configuration not stated) 3.52%
CCOc1ccc(NC(=O)C2C3CC/C=C\CCC32)cc1 (configuration not stated) 4.68%
CCOc1ccc(NS(=O)(=O)c2ccc(NC(=O)[C@@H]3CCCC[C@@H]3C(=O)O)cc2)cc1 42.4%
CC(=O)c1ccn(S(=O)(=O)c2ccc(Cl)cc2)c1 9.38%
CC(=O)Nc1ccc(NC(=O)C2CCCN(c3nnc(-n4cccc4)s3)C2)cc1 (configuration not stated) 4.4%
CCNC(=O)NCc1c(C)c(C)n(Cc2ccccc2)c1-n1cccc1 4.1%
CCOc1ccc2[nH]cc(C(=O)NCCCN3CCOCC3)c(=O)c2c1 4.64%
CCCCN1CNC(=S)N(CCc2ccc(OCC)c(OCC)c2)C1 4.53%
Cc1nnc(SCC(=O)NCc2ccc3c(c2)OCO3)n1C -1.94%
Cn1c(SCC(=O)c2ccc3c(c2)OCO3)nnc1C1COc2ccccc2O1 (configuration not stated) 10.4%
C=CCn1c(SCC(=O)Nc2cc(C)on2)nnc1C1COc2ccccc2O1 (configuration not stated) 9.81%
C=CCn1c(SCC(=O)NCc2ccc3c(c2)OCO3)nnc1C1CCCCC1 20.8%
O=c1[nH][nH]cc1C=Nc1ccccc1Cl 2.22%
Clc1ccc(OCc2nc(-c3ccncc3)no2)cc1 0.59%
COc1ccc(-c2[nH]n(-c3ccc([N+](=O)[O-])cc3)c(=O)c2C=NCc2ccncc2)cc1 -8.57%
CC(C)COC(=O)Nc1ccc(C(=O)O)cc1 13.3%
Cc1cc(C(F)F)n2nc(C(=O)Nc3ccccc3F)nc2n1 1.81%
O=C(O)CCCN1C(=O)/C(=C/c2cn(-c3ccccc3)nc2-c2cccs2)SC1=S 7.34%
O=C(O)CCCCCN1C(=O)/C(=C\c2cn(-c3ccccc3)nc2-c2cccs2)SC1=S -1.95%
Cn1c(=O)c(-c2cc(Br)ccc2N)nc2ccccc21 9.54%
NC(=O)c1c(NC(=O)C2CCCO2)sc2c1CCC2 (configuration not stated) 40%
COC(=O)c1c(NC(=O)c2ccoc2C)sc2c1CCC2 -15.6%
CCOC(=O)c1c(NC(=O)c2ccoc2C)sc2c1CCC2 16.6%
NC(=O)c1c(NC(=O)C2CCCO2)sc2c1CCCC2 (configuration not stated) 25.2%
O=c1cc(-c2ccc([N+](=O)[O-])cc2)c2cc3c(cc2[nH]1)OCCO3 0.51%
CCc1cccc(C)c1NC(=S)N(CCN(C)C)C(C)c1cccnc1 (configuration not stated) 3.46%
CSc1nnc(-c2sc3cc(C(F)(F)F)cnc3c2-c2cccnc2)n1C 2.54%
COc1cc(OC)c2ccc(=O)oc2c1C(CC(=O)N1CCOCC1)c1ccc2c(c1)OCO2 (configuration not stated) 11.3%
CCCc1cc(=O)[nH]c(SCCOc2ccc(Cl)cc2)n1 3.09%
CCN=C(NCC)SC1CC(=O)N(c2ccccc2)C1=O (configuration not stated) 0.73%
Cn1cnc(S(=O)(=O)Nc2ccc(C(F)(F)F)cc2)c1 8.69%
COc1ccc(S(=O)(=O)Nc2ccc(C(F)(F)F)cc2)cc1OC 8.66%
Cc1cc(NC(=O)CN2CCCCC2C)no1 (configuration not stated) 15.1%
CC(=C/c1ccccc1)/C=N/NC(=O)CSc1nc(C)cc(C)n1 22.8%
CC(/C=N/NC(=O)CSc1nc(C)cc(C)n1)=C\c1ccccc1 11.7%
COc1ccccc1/C=C\C=N\NC(=O)CCn1nnc2ccccc21 4.22%
CC1C(=O)NN=C1C(=O)N/N=C\C(Br)=C\c1ccccc1 (configuration not stated) 45.9%
CC1=NNC(=O)C1CC(=O)N/N=C/C=C/c1ccccc1 (configuration not stated) 19.3%
CC1=NNC(=O)C1CC(=O)N/N=C/C(Br)=C/c1ccccc1 (configuration not stated) 15.5%
Cc1ccc(NC(=O)CCC(=O)N/N=C/C=C/c2ccccc2)cc1 16.5%
COc1ccccc1/C=C/C=N/NC(=O)CC1C(=O)NN=C1C (configuration not stated) 13.6%
Cc1ccc(C(=O)Nc2cc(=O)n(C)c(=O)n2C)cc1C 1.37%
CCNC(=O)C/C(C)=N/NC(=O)C1CCCCC1 12.5%
CCn1ccnc1CN(C)Cc1nc(-c2ccc(C(=O)OC)cc2)no1 2.83%
O=C(CNS(=O)(=O)c1ccc(C(=O)N2CCOCC2)cc1)N1CCOCC1 -0.01%
COc1ccccc1NC(=S)N1CCC(c2nc3ccccc3o2)CC1 2.4%
CCOC(=O)CCn1c(=S)n(CCC(=O)OCC)c2ccccc21 9.93%
COc1ccc(N2CCN(CC(O)COc3ccc([N+](=O)[O-])cc3)CC2)cc1 (configuration not stated) 4.37%
O=C(Cc1ccccc1)c1c[nH]c(C(=O)O)c1 -7.97%
NC(=O)c1cccc(CC(=O)c2ccccc2)c1 -5.22%
O=c1[nH]nc(N/N=C/c2ccccc2OC(F)F)c(=O)[nH]1 3.73%
CC(=O)Nc1scc(C)c1-c1nc2ccccc2s1 -9.4%
O=C(O)CCC(=O)Nc1nc2ccccc2s1 16.1%
Cc1cccc(C)c1NC(=O)CCCSc1nc2ccccc2s1 2.06%
Cc1csc(NC(=O)CSCC(=O)O)c1-c1nc2ccccc2s1 1.7%
O=C(NNC(=S)Nc1ccc(Br)cc1Cl)c1ccncc1 21.5%
